Some test systems named below: NCI-H23 lung; NCI-H322M lung; HOP-62 NSCLC; NCI-H460 lung; HOP-92 NSCLC; NCI-H522 lung; A549/ATCC NSCLC; 786-0 renal; COLO 205 colon; DU-145 prostate; K-562 leukemia; MALME-3M melanoma; MDA-MB-231 breast; RXF 393 renal; SF-268 CNS; SF-295 CNS; SF-539 CNS; UACC-257 melanoma; M14 melanoma; HCT-15 colon.
Test in all cases: NCI-60 one-dose screen, 48 h (100 = growth as untreated, 0 = no growth, -100 = all killed)
What all share (conditions): 10 µM unless noted

Consider seven compounds from PubChem BioAssay (NCI).

Compounds without any hit were thinned out: in the full panel of roughly 83,000, 20% have a hit.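 Treatment: one concentration, 48 hours, 96-well format. Scoring: percent growth, with anything below 10 considered active.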 A number with no mark means an inactive call. The source made the active and inactive calls.

Consider `Oc1ccc(-c2nc(-c3ccc4oc5ccc(-c6[nH]c(-c7ccc(O)cc7)nc6-c6ccccc6)cc5c4c3)c(-c3ccccc3)[nH]2)cc1`, for which the growth was 43.9% in the assay on NCI-H23 lung; 78.6% with NCI-H322M lung; 73.3% in the assay on HOP-62 NSCLC; 59.1% with NCI-H460 lung; 25.7% in the assay with HOP-92 NSCLC; 59.4% in the assay on NCI-H522 lung. The growth was 65.8% in the assay on A549/ATCC NSCLC; 86.4% with 786-0 renal; 53.8% in the assay on COLO 205 colon; 89% in the assay with DU-145 prostate; 22.7% in the assay with K-562 leukemia; 43.1% in the assay on MALME-3M melanoma. Moreover, the growth was 59.5% in the assay on MDA-MB-231 breast; 84.9% in the assay with RXF 393 renal; 63.5% in the assay on SF-268 CNS; 15.6% in the assay with SF-295 CNS; 79.4% in the assay with SF-539 CNS; 34.5% with UACC-257 melanoma. The growth in the assay on M14 melanoma was 65.5%; in the assay with HCT-15 colon, 78.8%.

Consider `C1CCN(c2nc(N3CCCCC3)nc(N3CCOCC3)n2)CC1`, for which the growth is 95.7% in the assay on NCI-H23 lung; 105% with NCI-H322M lung; 94.3% in the assay with HOP-62 NSCLC; 109% in the assay on NCI-H460 lung; 112% in the assay on HOP-92 NSCLC; 78% with NCI-H522 lung. Moreover, the growth in the assay on A549/ATCC NSCLC was 87%; with 786-0 renal it was 97.3%; in the assay with COLO 205 colon, 107%; with DU-145 prostate, 119%; in the assay with K-562 leukemia it was 101%; in the assay on MALME-3M melanoma, 100%. The growth is 93.9% in the assay on MDA-MB-231 breast; 107% with RXF 393 renal; 105% with SF-268 CNS; 111% with SF-295 CNS; 113% with SF-539 CNS; 97.1% in the assay on UACC-257 melanoma. For the same compound, the growth is 113% in the assay on M14 melanoma and 105% in the assay with HCT-15 colon.

Take `CC1=NCC2NC(=O)NC(C)=C12` (stereo not given): the growth in the assay on NCI-H23 lung was 103%; in the assay on NCI-H322M lung it was 94.7%; in the assay with HOP-62 NSCLC, 97.9%; in the assay on NCI-H460 lung, 101%; with HOP-92 NSCLC it was 87.7%; with NCI-H522 lung, 96.5%. Moreover, the growth in the assay with A549/ATCC NSCLC is 105%; with 786-0 renal it was 96.9%; in the assay on COLO 205 colon, 108%; with DU-145 prostate, 104%; in the assay with K-562 leukemia, 110%; with MALME-3M melanoma, 96%. For the same compound, the growth in the assay on MDA-MB-231 breast is 95%; in the assay with RXF 393 renal, 101%; in the assay on SF-268 CNS it was 96.1%; with SF-295 CNS, 103%; in the assay with SF-539 CNS, 95.8%; in the assay with UACC-257 melanoma it was 105%. In addition, the values for the growth in the assay on M14 melanoma and with HCT-15 colon were 98.5% and 103%, respectively.

In the case of `O=C(Nc1ccc(Cl)cc1F)c1cc(Br)ccc1O`, the growth in the assay on NCI-H23 lung was 4.02% (active); in the assay on NCI-H322M lung, 7.3% (active); in the assay with HOP-62 NSCLC it was 1.76% (active); in the assay on NCI-H460 lung it was 4.27% (active); in the assay with HOP-92 NSCLC, -12.8% (active); with NCI-H522 lung, -12.9% (active). The growth in the assay with A549/ATCC NSCLC is 7.61% (active); in the assay on 786-0 renal, 3.02% (active); in the assay on COLO 205 colon, 51.5%; in the assay on DU-145 prostate it was 17.2%; in the assay on K-562 leukemia, 8.83% (active); in the assay with MALME-3M melanoma, -16.9% (active). Moreover, the growth was -26.1% (active) with MDA-MB-231 breast; 7.94% (active) with RXF 393 renal; 13.6% with SF-268 CNS; -48.3% (active) in the assay on SF-295 CNS; 7.34% (active) in the assay on SF-539 CNS; -15.8% (active) in the assay on UACC-257 melanoma. For the same compound, the growth is 8.91% (active) in the assay on M14 melanoma and 4.84% (active) with HCT-15 colon.

Take `CC1=C(C(=O)OCC2CCN(C(=O)OC(C)(C)C)CC2)[C@@H](c2cccc(C#N)c2)C2=C(CC(C)(C)CC2=O)N1`: the growth is 53.3% in the assay on NCI-H23 lung; 57.1% in the assay with NCI-H322M lung; 65.8% with HOP-62 NSCLC; 8.58% (active) in the assay with NCI-H460 lung; 79.9% in the assay on HOP-92 NSCLC; 29.6% in the assay on NCI-H522 lung. Also, the growth with A549/ATCC NSCLC is 35.5%; in the assay on 786-0 renal, 41.5%; in the assay with COLO 205 colon it was 38.6%; in the assay on DU-145 prostate it was 38.5%; in the assay on K-562 leukemia it was 25.5%; with MALME-3M melanoma it was 48.5%. The growth with MDA-MB-231 breast was 61.1%; in the assay on RXF 393 renal it was 71%; with SF-268 CNS it was 50.5%; with SF-295 CNS, 27.5%; in the assay on SF-539 CNS it was 41.7%; in the assay with UACC-257 melanoma, 61.4%. Besides, the figures for the growth with M14 melanoma and in the assay on HCT-15 colon were 35.7% and 19.5%, respectively.

In the case of `Cc1c(-c2csc(-n3nc(C(F)(F)F)cc3C(F)(F)F)n2)no[n+]1[O-]`, the growth in the assay on NCI-H23 lung was 98.4%; in the assay with NCI-H322M lung, 98.8%; with HOP-62 NSCLC, 100%; with NCI-H460 lung, 98.9%; with HOP-92 NSCLC, 96.3%; in the assay with NCI-H522 lung, 87.4%. Further, the growth with A549/ATCC NSCLC was 95.3%; with 786-0 renal, 97.5%; in the assay with COLO 205 colon, 112%; with DU-145 prostate, 105%; in the assay with K-562 leukemia, 93.1%; with MALME-3M melanoma, 96.8%. The growth in the assay with MDA-MB-231 breast was 96.5%; in the assay on RXF 393 renal it was 101%; with SF-268 CNS it was 96.1%; in the assay with SF-295 CNS, 93.9%; in the assay with SF-539 CNS it was 99.1%; in the assay on UACC-257 melanoma it was 98.5%. Moreover, the growth is 90.2% in the assay with M14 melanoma and 95.4% in the assay on HCT-15 colon.

Take `O=c1oc2ccc(Cl)cc2c(=O)n1-c1ccc(F)cc1F`: the growth with NCI-H23 lung is 7.47% (active); in the assay on NCI-H322M lung, 3.62% (active); in the assay on HOP-62 NSCLC, 4.11% (active); with NCI-H460 lung, 7.56% (active); with HOP-92 NSCLC it was -22.9% (active); with NCI-H522 lung, -23% (active). Moreover, the growth is 4.94% (active) in the assay on A549/ATCC NSCLC; 9.41% (active) in the assay on 786-0 renal; 64.9% in the assay with COLO 205 colon; 18.7% in the assay with DU-145 prostate; 9.99% (active) with K-562 leukemia; -23.8% (active) in the assay with MALME-3M melanoma. Moreover, the growth was 4.44% (active) in the assay on MDA-MB-231 breast; 2.26% (active) in the assay with RXF 393 renal; 12.3% with SF-268 CNS; -7.12% (active) in the assay on SF-295 CNS; 13.2% with SF-539 CNS; -13.1% (active) with UACC-257 melanoma. In addition, the growth was 20.3% in the assay on M14 melanoma and 13.5% with HCT-15 colon.
